Set-up in all cases: scale not given: direction of the effect not stated beside the values
Experiment [1] deals with Protein translocase subunit SecA (Escherichia coli (strain K12)) (UniProt P10408). Kind of experiment: Assay to Identify E. coli SecA ATPase Inhibitors. It counts as functional. Conditions: 30 µM.
Experiment [2] addresses T1, Ubiquitin-activating enzyme e1, putative (Leishmania donovani (strain BPK282A1)) (UniProt E9BSI1).
T1 sequence (whole entry): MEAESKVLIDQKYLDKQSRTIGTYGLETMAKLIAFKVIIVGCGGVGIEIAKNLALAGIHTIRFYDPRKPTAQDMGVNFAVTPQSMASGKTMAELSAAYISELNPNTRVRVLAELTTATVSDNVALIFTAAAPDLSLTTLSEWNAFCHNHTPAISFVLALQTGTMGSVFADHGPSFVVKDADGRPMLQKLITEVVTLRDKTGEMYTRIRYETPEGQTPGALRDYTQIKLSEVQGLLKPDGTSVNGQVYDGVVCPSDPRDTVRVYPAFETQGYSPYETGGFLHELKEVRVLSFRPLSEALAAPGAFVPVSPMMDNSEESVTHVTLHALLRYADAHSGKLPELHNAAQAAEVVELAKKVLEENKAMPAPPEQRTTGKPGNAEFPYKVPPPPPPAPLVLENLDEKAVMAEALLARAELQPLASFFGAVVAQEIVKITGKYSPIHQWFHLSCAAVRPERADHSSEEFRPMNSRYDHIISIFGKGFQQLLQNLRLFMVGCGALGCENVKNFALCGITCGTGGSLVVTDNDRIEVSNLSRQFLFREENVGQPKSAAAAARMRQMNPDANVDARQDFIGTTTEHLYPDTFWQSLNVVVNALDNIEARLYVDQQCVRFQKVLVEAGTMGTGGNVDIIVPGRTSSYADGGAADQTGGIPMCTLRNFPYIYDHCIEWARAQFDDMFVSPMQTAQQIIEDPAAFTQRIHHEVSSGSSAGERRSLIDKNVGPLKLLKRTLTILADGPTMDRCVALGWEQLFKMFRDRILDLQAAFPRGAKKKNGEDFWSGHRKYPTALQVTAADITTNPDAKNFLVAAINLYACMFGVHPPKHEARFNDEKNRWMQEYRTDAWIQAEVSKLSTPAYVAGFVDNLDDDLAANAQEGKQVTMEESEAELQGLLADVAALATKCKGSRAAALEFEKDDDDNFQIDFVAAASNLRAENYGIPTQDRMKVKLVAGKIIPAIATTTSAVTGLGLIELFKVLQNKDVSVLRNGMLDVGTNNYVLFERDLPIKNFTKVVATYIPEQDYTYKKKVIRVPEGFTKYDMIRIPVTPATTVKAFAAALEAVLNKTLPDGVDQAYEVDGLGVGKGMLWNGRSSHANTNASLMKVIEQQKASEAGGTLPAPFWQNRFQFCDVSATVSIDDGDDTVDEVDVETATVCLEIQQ
Nature of the experiment: Leishmania donovani Ubiquitin Activating Enzyme (LdE1). It counts as functional. The note with it: 30 µM.

The target of experiment [3] is Sialic acid-binding Ig-like lectin 9 (Homo sapiens) (UniProt Q9Y336). Nature of the experiment: Hs-Siglec9 ALPHAscreen SOP 20170721. Conditions: 10 µM.
Sialic acid-binding Ig-like lectin 9 (Homo sapiens), sequence (Q9Y336 whole entry): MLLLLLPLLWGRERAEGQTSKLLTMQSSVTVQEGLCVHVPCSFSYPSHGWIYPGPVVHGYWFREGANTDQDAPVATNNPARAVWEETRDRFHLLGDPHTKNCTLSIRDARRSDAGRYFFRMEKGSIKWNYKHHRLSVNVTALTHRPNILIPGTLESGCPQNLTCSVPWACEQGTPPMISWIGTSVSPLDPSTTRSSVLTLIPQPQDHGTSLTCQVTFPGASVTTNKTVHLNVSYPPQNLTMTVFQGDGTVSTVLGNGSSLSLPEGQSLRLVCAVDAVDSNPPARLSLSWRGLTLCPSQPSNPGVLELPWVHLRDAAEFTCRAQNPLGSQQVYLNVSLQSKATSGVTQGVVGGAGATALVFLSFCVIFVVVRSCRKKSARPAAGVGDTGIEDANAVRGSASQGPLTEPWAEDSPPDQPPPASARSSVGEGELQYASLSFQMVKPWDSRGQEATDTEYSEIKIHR
The subject of another experiment is Trypanosoma cruzi. Kind of experiment: Trypanosoma cruzi phosphomannomutase and mannose-1-phosphate guanylyltransferase assay. It counts as functional. The note with it: 10 µM.
The target in experiment [4] is T2, Arginase-2, mitochondrial (Homo sapiens) (UniProt P78540).
T2 sequence (whole entry): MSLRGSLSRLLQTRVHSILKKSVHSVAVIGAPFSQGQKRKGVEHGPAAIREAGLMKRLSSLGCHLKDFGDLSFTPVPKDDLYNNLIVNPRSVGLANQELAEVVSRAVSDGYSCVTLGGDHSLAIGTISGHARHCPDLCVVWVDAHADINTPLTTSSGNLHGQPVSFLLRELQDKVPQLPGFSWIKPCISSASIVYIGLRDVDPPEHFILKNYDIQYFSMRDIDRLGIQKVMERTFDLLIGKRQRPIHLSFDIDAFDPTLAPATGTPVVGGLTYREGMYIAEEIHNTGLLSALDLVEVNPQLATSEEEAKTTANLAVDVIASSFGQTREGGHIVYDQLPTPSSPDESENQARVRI
Nature of the experiment: in vitro enzyme assay to detect the production of urea directly proportional to the activity of Arginase II. Note: in the data most compounds retested in dose-response had high values. Format: functional. Conditions: 33.3 µM.

Experiment [5] deals with T3, Proteasome subunit beta (Trypanosoma cruzi) (UniProt O96673).
T3 sequence (whole entry): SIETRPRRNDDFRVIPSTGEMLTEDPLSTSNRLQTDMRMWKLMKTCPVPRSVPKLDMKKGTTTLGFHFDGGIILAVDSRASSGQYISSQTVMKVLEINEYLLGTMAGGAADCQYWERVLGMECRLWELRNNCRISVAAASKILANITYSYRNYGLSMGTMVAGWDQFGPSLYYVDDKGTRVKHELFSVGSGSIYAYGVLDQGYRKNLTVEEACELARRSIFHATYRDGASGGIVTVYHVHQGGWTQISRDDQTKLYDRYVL
Nature of the experiment: Trypanosoma cruzi proteasome chymotrypsin-like activity (TcProtChymo) assay. Note: in the data most compounds retested in dose-response had high values. Format: functional. The note with it: 9.37 µM.

The next experiment is filed under the species Homo sapiens. Nature of the experiment: To identify inhibition of the IFN signalling (Jak-Stat) pathway via expression of an eGFP reporter gene under the control of an IFN-stimulated response element (ISRE) containing MxA promoter. Format: functional. The note with it: 30 µM. On the technique in general: A reporter such as luciferase makes a cellular process visible.

Experiment [6] addresses T4, Tyrosyl-tRNA synthetase, putative (Trypanosoma cruzi (strain CL Brener)) (UniProt Q4DSP6).
T4 sequence (whole entry): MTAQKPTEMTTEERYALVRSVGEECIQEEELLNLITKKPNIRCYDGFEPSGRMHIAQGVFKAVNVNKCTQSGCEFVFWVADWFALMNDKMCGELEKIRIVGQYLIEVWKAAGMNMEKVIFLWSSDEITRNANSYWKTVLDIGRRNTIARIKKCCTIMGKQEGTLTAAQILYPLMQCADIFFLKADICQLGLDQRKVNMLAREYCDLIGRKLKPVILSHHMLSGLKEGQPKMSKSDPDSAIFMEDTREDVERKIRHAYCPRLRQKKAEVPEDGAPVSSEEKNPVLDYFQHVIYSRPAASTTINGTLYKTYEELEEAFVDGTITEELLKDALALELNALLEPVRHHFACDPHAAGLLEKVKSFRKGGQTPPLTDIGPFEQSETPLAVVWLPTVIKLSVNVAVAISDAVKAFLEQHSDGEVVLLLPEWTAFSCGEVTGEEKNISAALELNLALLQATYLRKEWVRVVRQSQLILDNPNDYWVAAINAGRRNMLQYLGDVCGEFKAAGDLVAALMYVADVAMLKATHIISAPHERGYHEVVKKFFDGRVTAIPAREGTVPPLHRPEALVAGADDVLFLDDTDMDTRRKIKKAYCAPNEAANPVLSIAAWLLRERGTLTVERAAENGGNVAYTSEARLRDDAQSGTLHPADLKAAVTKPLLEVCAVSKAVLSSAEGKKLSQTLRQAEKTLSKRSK
Nature of the experiment: Trypanosoma cruzi tyrosyl tRNA synthetase (TcYRS) _High Tyrosine SOP. Note: in the data most compounds retested in dose-response had high values. Format: functional. Conditions: 30 µM.

Experiment [7] deals with T4, Tyrosyl-tRNA synthetase, putative (Trypanosoma cruzi (strain CL Brener)). Kind of experiment: Trypanosoma cruzi tyrosyl tRNA synthetase (TcYRS) SOP. It counts as functional. The note with it: 30 µM.
In experiment [8] the target is Chromo domain-containing protein 1 (Saccharomyces cerevisiae (strain ATCC 204508 / S288c) (Baker's yeast)) (UniProt P32657). Kind of experiment: ScCHD-1 Enzyme Inhibition Assay. Note: in the data most compounds retested in dose-response had high values. It counts as functional. Conditions: 30 µM.
Chromo domain-containing protein 1 (Saccharomyces cerevisiae (strain ATCC 204508 / S288c) (Baker's yeast)), sequence (P32657 whole entry, the tested form may be a part): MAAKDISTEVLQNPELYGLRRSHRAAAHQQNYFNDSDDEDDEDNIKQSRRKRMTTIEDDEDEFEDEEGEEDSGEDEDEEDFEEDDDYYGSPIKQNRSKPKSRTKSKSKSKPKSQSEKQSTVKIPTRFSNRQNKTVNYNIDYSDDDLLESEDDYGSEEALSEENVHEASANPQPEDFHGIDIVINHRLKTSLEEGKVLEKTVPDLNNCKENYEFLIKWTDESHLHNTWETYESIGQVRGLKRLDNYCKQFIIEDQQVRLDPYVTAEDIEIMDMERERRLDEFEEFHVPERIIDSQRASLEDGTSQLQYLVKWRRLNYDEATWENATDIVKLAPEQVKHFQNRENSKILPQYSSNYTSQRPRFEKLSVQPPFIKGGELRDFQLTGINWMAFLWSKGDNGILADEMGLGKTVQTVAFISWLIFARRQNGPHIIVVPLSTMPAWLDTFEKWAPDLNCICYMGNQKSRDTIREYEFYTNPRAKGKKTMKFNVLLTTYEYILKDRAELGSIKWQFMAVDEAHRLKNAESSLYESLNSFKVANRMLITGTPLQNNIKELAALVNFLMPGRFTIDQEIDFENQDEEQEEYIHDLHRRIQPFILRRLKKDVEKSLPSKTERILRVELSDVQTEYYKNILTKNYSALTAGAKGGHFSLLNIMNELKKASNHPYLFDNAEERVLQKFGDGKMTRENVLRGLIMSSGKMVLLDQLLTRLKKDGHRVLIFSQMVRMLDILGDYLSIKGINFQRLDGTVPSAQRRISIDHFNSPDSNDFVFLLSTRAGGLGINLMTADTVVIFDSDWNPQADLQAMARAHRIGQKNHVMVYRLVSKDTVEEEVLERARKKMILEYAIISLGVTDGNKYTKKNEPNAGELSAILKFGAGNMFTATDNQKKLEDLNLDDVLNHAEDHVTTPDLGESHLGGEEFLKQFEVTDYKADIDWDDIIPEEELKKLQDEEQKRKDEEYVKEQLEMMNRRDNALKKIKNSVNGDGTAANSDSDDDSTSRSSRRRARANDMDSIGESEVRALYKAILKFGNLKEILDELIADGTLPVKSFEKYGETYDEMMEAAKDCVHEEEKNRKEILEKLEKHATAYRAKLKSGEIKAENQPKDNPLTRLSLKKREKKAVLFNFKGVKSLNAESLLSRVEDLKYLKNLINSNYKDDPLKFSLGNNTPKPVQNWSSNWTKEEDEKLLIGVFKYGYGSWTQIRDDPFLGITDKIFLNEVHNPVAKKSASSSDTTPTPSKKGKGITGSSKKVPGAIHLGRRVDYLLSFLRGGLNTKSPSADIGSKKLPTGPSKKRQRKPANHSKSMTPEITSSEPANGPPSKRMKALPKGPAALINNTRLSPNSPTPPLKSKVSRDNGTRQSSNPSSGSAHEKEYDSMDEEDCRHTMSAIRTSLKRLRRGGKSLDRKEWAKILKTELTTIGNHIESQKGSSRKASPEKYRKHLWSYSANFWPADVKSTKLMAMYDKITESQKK

Consider twelve compounds from ChEMBL document CHEMBL3988442, “University of Dundee, Small-Polar-MMV Screening Library” (2021).

Structures are written as SMILES. For part of these data: Measured potencies and affinities stand elsewhere.

Protein translocase subunit SecA (Escherichia coli (strain K12)), sequence (P10408 whole entry): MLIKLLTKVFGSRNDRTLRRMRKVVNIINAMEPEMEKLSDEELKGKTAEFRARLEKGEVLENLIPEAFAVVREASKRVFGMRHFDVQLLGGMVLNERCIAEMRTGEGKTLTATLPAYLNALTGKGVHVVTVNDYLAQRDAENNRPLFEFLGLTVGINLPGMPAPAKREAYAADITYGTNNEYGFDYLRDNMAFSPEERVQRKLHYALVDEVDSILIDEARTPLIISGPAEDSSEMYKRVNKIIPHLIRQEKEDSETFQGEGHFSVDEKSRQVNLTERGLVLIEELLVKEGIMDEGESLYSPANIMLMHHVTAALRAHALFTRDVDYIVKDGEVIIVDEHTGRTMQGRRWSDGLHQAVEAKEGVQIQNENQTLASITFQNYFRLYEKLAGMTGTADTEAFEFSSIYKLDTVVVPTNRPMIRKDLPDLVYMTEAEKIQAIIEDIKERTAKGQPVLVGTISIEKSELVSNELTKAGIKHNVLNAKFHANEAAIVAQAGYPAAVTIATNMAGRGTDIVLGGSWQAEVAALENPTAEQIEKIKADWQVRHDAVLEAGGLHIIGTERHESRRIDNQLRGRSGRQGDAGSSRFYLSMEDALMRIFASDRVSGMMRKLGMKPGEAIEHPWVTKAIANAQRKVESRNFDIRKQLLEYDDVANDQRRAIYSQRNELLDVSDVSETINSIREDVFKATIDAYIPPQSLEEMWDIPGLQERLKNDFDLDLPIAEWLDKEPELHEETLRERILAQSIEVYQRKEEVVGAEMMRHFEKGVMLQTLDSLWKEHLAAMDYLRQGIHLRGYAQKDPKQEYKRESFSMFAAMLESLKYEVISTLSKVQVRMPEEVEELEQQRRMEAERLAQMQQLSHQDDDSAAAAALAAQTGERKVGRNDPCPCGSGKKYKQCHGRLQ

For the compound `Cn1cc(CN2CCC3(CC(=O)N(c4ccc5c(c4)OCO5)C3)C2)cn1` (stereo not given), the Percent Effect is -2.97% in experiment [1]; 1.3% in [2]; -2.34% in experiment [3]; 1.85% in the experiment on Trypanosoma cruzi; -2.43% in [4]; -1.15% in experiment [5]. For the same compound, the Percent Effect in the experiment listed under Homo sapiens was 4.19%; in [6], 4.74%; in experiment [7] it was 5.13%; in experiment [8], -0.178%.

Consider `CCCc1noc(CN2CCCC2c2c(C)nn(C)c2OC)n1` (stereo not given), for which the Percent Effect in experiment [1] was -8.89%; in [2], -2.67%; in experiment [3], -1.2%; in the experiment on Trypanosoma cruzi, -1.61%; in experiment [4] it was 3.1%; in experiment [5], 2.29%. Besides, the Percent Effect is 9.23% in the experiment filed under Homo sapiens, -2.63% in experiment [6], -2.56% in experiment [7] and -6.05% in experiment [8].

On to `CN1[C@H](CN2CCCC2)C[C@@H]2CN(C(=O)c3cccn3C)CC[C@@H]21`, for which the Percent Effect in experiment [1] was -1.76%; in experiment [2] it was -1.3%; in experiment [3] it was 1.42%; in the experiment on Trypanosoma cruzi it was 0.563%; in experiment [4] it was -0.457%; in experiment [5] it was 0.944%. In addition, the Percent Effect in the experiment filed under Homo sapiens is -0.498%; in experiment [6], 10.6%; in [7], 12.5%; in [8], -6.06%.

In the case of `Cc1nc(C)n(CC2CN(CCCOc3ccccc3C)CCO2)n1` (stereo not given), the Percent Effect in experiment [1] was -2.1%; in experiment [2], -2.67%; in experiment [3], -2.65%; with Trypanosoma cruzi it was 1.61%; in experiment [4], 2.66%; in experiment [5], 0.763%. In addition, the Percent Effect in the experiment filed under Homo sapiens was 7.57%; in experiment [6], -0.526%; in experiment [7], -7.69%; in [8], -5.97%.

`Cc1ccccc1CN(C)Cc1nc2c(cnn2C)c(=O)[nH]1`: the Percent Effect was -0.754% in experiment [1]; 10.3% in [2]; -3.07% in [3]; 1.41% in the experiment on Trypanosoma cruzi; -0.82% in experiment [4]; 16.8% in [5]. Also, the Percent Effect was 7.6% in the experiment listed under Homo sapiens, 8.13% in [6], 18.1% in experiment [7] and -3.59% in experiment [8].

For `CCc1nc(CN2CCCN(C(=O)CCSC)CC2)cs1`, the Percent Effect in experiment [1] is -1.79%; in [2] it was 12.8%; in experiment [3], -12.3%; in the experiment with Trypanosoma cruzi, -7.98%; in experiment [4], 6.15%; in experiment [5] it was 9.81%. Also, the Percent Effect in the experiment filed under Homo sapiens was 22.8%; in experiment [6], 0.478%; in experiment [7], 18.1%; in experiment [8] it was -4.21%.

Regarding `Cn1cnc2c1CCN(Cc1cccc(OCC(N)=O)c1)C2`, the Percent Effect in experiment [1] is -0.391%; in [2], 15.4%; in [3] it was -8.42%; with Trypanosoma cruzi, 7.42%; in experiment [4] it was 2.46%; in [5], 15.3%. In addition, the Percent Effect was 23.1% in the experiment filed under Homo sapiens, 3.35% in [6], 18.1% in [7] and -7.71% in experiment [8].

With `Cc1cc(NC(=O)NCC(C)N2CCc3ccccc32)no1` (stereo not given), the Percent Effect in experiment [1] was -4.79%; in experiment [2] it was 26%; in experiment [3], 2.28%; with Trypanosoma cruzi, -3.54%; in experiment [4], 1.02%; in experiment [5], 5.96%. The Percent Effect is -2.59% in the experiment listed under Homo sapiens, 12.8% in [6], 21.2% in experiment [7] and -6.91% in experiment [8].

Take `O=C(C1CCC1)N1CCn2c(COc3ncccn3)nnc2C1`: the Percent Effect was -7.65% in [1]; 3.9% in experiment [2]; -3.93% in experiment [3]; -5.36% in the experiment on Trypanosoma cruzi; -11.7% in [4]; 12.8% in experiment [5]. The Percent Effect in the experiment filed under Homo sapiens is 6.38%; in experiment [6], 0.526%; in experiment [7], 5.13%; in experiment [8], -2.55%.

Take `Cn1c(Cn2cccn2)nnc1C1CCCN(c2ccncc2F)C1` (stereo not given): the Percent Effect is -3.83% in [1]; 10.8% in experiment [2]; 2.04% in experiment [3]; -2.62% in the experiment with Trypanosoma cruzi; 0.35% in [4]; 12% in [5]. Also, the Percent Effect in the experiment listed under Homo sapiens was 27.1%; in [6] it was 2.66%; in experiment [7] it was 12.2%; in experiment [8], 0.18%.

On to `O=C(Nc1cccc(N2CCCC2)c1)C1CCCN1c1nccs1` (stereo not given), for which the Percent Effect is -2.06% in [1]; -15.4% in experiment [2]; 6.8% in [3]; 8.92% in the experiment with Trypanosoma cruzi; -1.23% in experiment [4]; 1.79% in [5]. The Percent Effect in the experiment filed under Homo sapiens was -2.5%; in experiment [6] it was 8.13%; in experiment [7], -1.21%; in [8], -2.52%.

With `c1cnnc(N2CCCC2CNCc2nc(-c3ccsc3)no2)c1` (stereo not given), the Percent Effect in experiment [1] is -4.07%; in experiment [2], -23.1%; in experiment [3], -7.35%; in the experiment with Trypanosoma cruzi, 9.11%; in experiment [4], -6.15%; in experiment [5], 0.256%. Besides, the Percent Effect in the experiment listed under Homo sapiens was -10.2%; in [6], 5.26%; in experiment [7], 6.02%; in experiment [8] it was -1.74%.
